Screening results from PubChem BioAssay.
An excerpt weighted towards active compounds, which were near 3.1% of everything screened.
TRb-SRC2 inh – disrupts binding of human TR beta to SRC2 | P10828 | TRbeta-SRC2 peptide binding, fluorescence polarization; receptor liganded with 1 µM T3 | Potency, µM (doses to about 106 µM), for the others: top-dose activity change, negative = inhibition, hits mostly inhibitors | hit rate 0.065% among 280,000 | AID 1469;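 also: plate controls were bound peptide for no effect and peptide without receptor for full effect; nearly all actives have a fitted effect of over 50% in size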
Target sequence (P10828 whole entry, looked up): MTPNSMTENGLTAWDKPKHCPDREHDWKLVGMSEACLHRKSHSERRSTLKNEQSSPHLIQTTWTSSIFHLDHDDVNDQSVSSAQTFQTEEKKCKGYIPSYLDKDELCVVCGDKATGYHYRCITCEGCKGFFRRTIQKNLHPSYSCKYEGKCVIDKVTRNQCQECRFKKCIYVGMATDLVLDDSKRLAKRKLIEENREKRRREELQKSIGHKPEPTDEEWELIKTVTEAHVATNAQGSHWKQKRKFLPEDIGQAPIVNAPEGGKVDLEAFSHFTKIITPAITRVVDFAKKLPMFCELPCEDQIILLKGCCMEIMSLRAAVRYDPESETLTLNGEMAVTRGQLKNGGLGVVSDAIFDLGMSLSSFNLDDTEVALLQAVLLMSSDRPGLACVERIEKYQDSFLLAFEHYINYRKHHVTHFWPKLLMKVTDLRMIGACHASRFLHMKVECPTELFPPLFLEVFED
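Each compound concentration gave % activity, normalized to unbound and bound Texas Red SRC2 controls, from polarization read after 5 hr ambient incubation with T3-loaded human TRb LBD.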
Tau fibril ThT – tau fibrillization inhibition (ThT binding) | Potency, µM (titrated, usually from 57.4 µM), for the others: at the highest dose activity, negative = inhibition, most hits filed as inhibitors | recombinant tau K18 P301L, heparin-induced fibrillization, ThT fluorescence | P10636 | hit rate 2.1% among 270,000; also: nearly all actives have a fitted effect of over 55% in size
Target sequence (P10636 561-689 P618L limits assumed): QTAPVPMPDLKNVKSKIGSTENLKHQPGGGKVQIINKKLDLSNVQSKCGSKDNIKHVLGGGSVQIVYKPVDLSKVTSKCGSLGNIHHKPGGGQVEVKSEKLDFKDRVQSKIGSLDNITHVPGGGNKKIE
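Aggregation was driven by heparin (20 uM final) acting on recombinant tau […] bearing P301L in 100 mM sodium acetate pH 7; fibrils were detected with Thioflavin T.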
Tau fibril FP – blocks human tau fibril formation measured by polarization; P10636; K18 P301L tau heparin fibrillization, Alexa594 FP, 6 h; Potency, µM (titrated, usually from 57.7 µM), for the others: at the top dose activity, negative = inhibition, usual class: inhibitors; hit rate 0.39% among 280,000; AID 1468; also: nearly all actives have a fitted effect of over 55% in size
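K18 P301L tau (15 uM unlabeled/0.24 uM Alexa 594-labeled, final) + compound + heparin 20 uM final; 100 mM NaOAc pH 7; 6 hr 37 C; ThT 30 uM final added, 1 hr RT; FP ex 555/em 632 nm.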
Tau fluor counter – counter-screen for tau fibril formation inhibitors; Potency, µM (top dose mostly 57.7 µM), for inactives: at the highest dose activity change, negative = decrease; hit rate 0.93% among 280,000; tau K18 P301L (four-repeat tau fragment) Alexa594 fluorescence, heparin fibrillization; AID 1463; also: nearly all actives have a fitted effect of over 55% in size
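Human K18 P301L tau (15 uM unlabeled plus 0.24 uM Alexa 594-labeled, final) in 100 mM sodium acetate pH 7 was mixed with compound and 20 uM heparin and incubated 6 hr at 37 C.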
TR SRC2 fluor cs – Texas Red fluorescence interference in TRb-SRC2 counter-screen. TRb/SRC2 Texas Red total fluorescence interference. hit rate 0.29% among 280,000. AID 1479. Potency, µM (titrated, usually from 106 µM), for inactives: at the top dose fluorescence change, negative = quenching; active = well fitted curve in either direction with a large enough effect; inconclusive = small, poorly fitted or top-dose-only effect
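Human TRβ ligand-binding domain (0.6 uM) and Texas Red SRC2 peptide (20 nM) in Tris buffer with 1 uM T3 and 5% DMSO were incubated with pinned compound for 5 hr at ambient temperature. Total fluorescence was computed as S + 2P (555/632 nm).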
An asterisk follows results filed as active; ? = inconclusive; nt = no result given; ! = repeats disagree; [ ] = another dose, or the depositor's remark. Unless noted, calls follow the shape of the dose curve; as a rule, active = well fitted curve in the direction sought with a large enough effect; inconclusive = small, poorly fitted or top-dose-only effect, or another doubt; inactive = no such curve, though single readings can be large; an effect the other way counts as inactive or inconclusive. Unless noted, % is scaled to controls: 0 for no effect and ±100 for the full control effect; potency is read from the fitted curve at half-maximal effect.

SMILES	TRb-SRC2 inh	Tau fibril ThT	Tau fibril FP	Tau fluor counter	TR SRC2 fluor cs
C=C(C)OC(C)=O	1%	nt	nt	nt	-2%
Cc1cc(=O)[nH]c2c3ccccc3nn12	4%	-6%	-6%	-9%	1%
Cn1cccc1/C=C1\SC(=S)N(NC(=O)c2ccccc2Cl)C1=O	3%	11µM*	5%	-26%	-1%
Cc1cc(C)n2nc(CC(=O)NCc3ccccc3Cl)nc2n1	3%	-3%	0%	-7%	-6%
Cc1cc2nnc(SCC(=O)Nc3ccc(F)c(Cl)c3)n2c2ccccc12	10%	-2%	-6%	0%	-2%
CC(=O)Nc1ccc(S(=O)(=O)NCC2CCC(C(=O)NCCc3ccc(C)cc3)CC2)cc1 (configuration not stated)	-24%	-8%	-8%	1%	?
O=C(CSc1nc(=O)n(Cc2ccncc2)c2c1CCC2)Nc1ccc(F)cc1F	-2%	-5%	-5%	-1%	0%
CCN(CC)c1cc(C)c2cc(NC(=O)/C=C/c3ccccc3Cl)ccc2n1	11%	3.5µM*	9%	7.9µM*[quencher]	-2%
O=S(=O)(O)CCS	9%	22µM*	?	-14%	-3%
Oc1ccc(C2Oc3cc(O)cc(O)c3CC2O)cc1 (configuration not stated)	4%	-7%	1%	-11%	-3%
Nc1c(S(=O)(=O)O)cc(Nc2ccc(Nc3nc(Cl)nc(Nc4ccc(S(=O)(=O)O)cc4)n3)c(S(=O)(=O)O)c2)c2c1C(=O)c1ccccc1C2=O	10%	4µM*	10µM*	2.8µM*[quencher]	22µM*[quencher]
CCOC(=O)N1CCC(Nc2c(Nc3ccc(F)cc3)c(=O)c2=O)CC1	0%	-9%	?	-20%	1%
CCSC1=NC2(CCCCC2)Nc2sc3c(c21)CCCC3	3%	28µM*	?	?	-5%
CCOC(=O)C1CCN(S(=O)(=O)c2ccc(OC)c(Cl)c2)CC1	2%	3%	-12%	-10%	0%
Cc1ccc(S(=O)(=O)c2c(N)n(/N=C/c3ccco3)c3nc4ccccc4nc23)cc1C	-5%	16µM*	?	?	-2%
O=C(O)/C=C/C(=O)Nc1ccc(SC(F)(F)C(F)(F)C(F)(F)F)cc1	32µM*	-3%	-1%	0%	0%
COc1ccc(N2CSC3=C(C#N)C(c4cc(OC)c(OC)cc4OC)CC(=O)N3C2)c(OC)c1 (configuration not stated)	2%	8.9µM*	13µM*	?	5%
Oc1c(Cl)cc(Cl)cc1/C=N/NC(=S)NC1CC2C=CC1C2 (configuration not stated)	0%	?	7%	28µM*[quencher]	-8%
O=C1CC(Nc2ccc(N3CCOCC3)cc2)C(=O)N1c1ccccc1F (configuration not stated)	-2%	14µM*	-5%	-27%	-1%
Nc1nc(Nc2ccccc2)nc(NCc2ccco2)c1[N+](=O)[O-]	-1%	?	?	13µM*[quencher]	-3%
Oc1ccc(/C=N/Nc2ccccc2)cc1	5%	?	15%	?	-1%
Cc1ccc(C)c2sc(N)nc12	-3%	-10%	9%	0%	-6%
Cc1ccc(C(C[N+](=O)[O-])Sc2ccc(N)cc2)cc1 (configuration not stated)	-7%	18µM*	?	?	0%
O=C(N/N=C\c1cccc([N+](=O)[O-])c1O)C1COc2ccccc2O1 (configuration not stated)	-3%	7.9µM*	10%	-13%	-2%
COC(=O)CCC(=O)OC1(C)C(=O)C2=CN(Cc3ccc(OC)cc3)C(c3ccc(OC)cc3)=CC2=C(Br)C1=O (configuration not stated)	0%[11.2 µM]	-16%[11.5 µM]	5%[11.6 µM]	-17%[11.6 µM]	-3%[11.2 µM]
SMILES	TRb-SRC2 inh	Tau fibril ThT	Tau fibril FP	Tau fluor counter	TR SRC2 fluor cs
c1cncc(Nc2nc(-c3cccs3)cs2)c1	-18%	?	9%	16µM*[quencher]	0%
Cc1cccc(NC(=O)CSc2nc(N)c(NC(=O)c3cccs3)c(=O)[nH]2)c1C	2%	1%	-7%	-3%	0%
Nc1nc(-c2ccccc2)c(N=Nc2ccccc2Cl)s1	-1%	5µM*	?	4.5µM*[quencher]	-1%
O=Cc1cc(N=Nc2cccc(C(=O)O)c2)ccc1O	4%	4µM*	-8%	-13%	?
O=[N+]([O-])c1ccc(C(c2sc3nc(-c4ccco4)nn3c2O)N2CCN(Cc3ccccc3)CC2)cc1 (configuration not stated)	-7%	?	1%	-22%	0%
COc1ccc(-c2nc3ccc([N+](=O)[O-])cc3[nH]2)cc1	6%	11µM*	-3%	?	-1%
CC(=O)c1cccc(Nc2nc(-c3ccccc3Cl)nc3ccccc23)c1	11%	-6%	?	?	-14%
COc1cc(-c2ccc(NC(C)=O)c(OC)c2)ccc1NC(C)=O	-2%	-10%	-1%	-12%	-2%
Cc1cccc(NC(=O)c2sc3nc4c(c(-c5cccs5)c3c2N)CN(C)CC4)c1	-2%	16µM*	?	28µM*[quencher]	0%
Cc1cc(/C=N\NC(=O)COc2cccc3cccnc23)c(C)n1-c1ccccc1	2%	25µM*	-11%	?	-2%
Nc1ccc(-c2nc3ccc(-c4nc5ccc(N)cc5[nH]4)cc3[nH]2)cc1	7%	13µM*	10%	13µM*[quencher]	45µM*[quencher]
Cc1[nH]c2ccccc2c1N=Nc1ccc(F)cc1	-2%	13µM*	-2%	14µM*[quencher]	0%
Oc1c(N=Nc2ccccc2)sc2ccccc12	6%	2.5µM*	4%	-23%	-8%
CCN(CC)S(=O)(=O)c1ccc(C(=O)Nc2nc3c(Cl)cc(Cl)cc3s2)cc1	0%	-4%	-1%	-9%	2%
CCOc1cc(CNCCSc2nnnn2C)cc(Cl)c1OCc1ccc(Cl)cc1	-12%	?	-2%	?	20µM*[quencher]
Cc1ccc(C)c(NC(=S)NCCSc2ccc(Cl)cc2)c1	5%	1%	-9%	-24%	1%
NC(=S)N=Nc1c(O)[nH]c2c(Br)cc(Br)cc12	4%	7.9µM*	16%	-18%	0%
CCc1ccccc1NS(=O)(=O)c1ccc(-c2coc(C)n2)cc1	-20%	11%	3%	-1%	11µM*[quencher]
c1ccc(-c2nc(-c3cccs3)[nH]c2-c2ccccc2)cc1	-7%	7%	0%	?	0%
CCOc1ccc(-n2c(SCC(=O)Nc3ccc(CC)cc3)nc3c(oc4ccccc43)c2=O)cc1	5%	-7%	?	-14%	-2%
C[Si](C)(C)O[Si](C)(C)C	-1%[201 µM]	nt	nt	nt	-5%[201 µM]
COc1ccc(S(=O)(=O)Cc2ccc(C(=O)NC3CC3)o2)cc1	2%	-4%	-1%	0%	3%
CSc1ccc(C(=O)C2CCCN(C(=O)c3ccsc3)C2)cc1 (configuration not stated)	3%	-15%	8%	-9%	-2%
CC(C)(C)c1cc(NCc2ccccn2)n2ncc(-c3ccccc3)c2n1	3%	?	11%	10µM*[quencher]	1%
O=C(CN1C(=O)S/C(=C\C=C\c2ccccc2)C1=O)Nc1cccc(O)c1	9%	?	?	16µM*[quencher]	-10%
